In the library only some 12% were active in any assay of this set; here they are far more common.
VP16 counter: inhibits Gal4-VP16 luciferase reporter, ROR gamma counter-screen; Drosophila S2 Gal4-VP16 UAS-luciferase, luminescence, 20 h; Potency, µM (doses to about 53.6 µM), hits mostly inhibitors; hit rate 3.5% among 310,000; AID 2546;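 further: Gal4-VP16 expression switched on by copper sulfate through the metallothionein promoter; nearly all actives have a fitted effect of over 50% in size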
PLK1 PBD inh: inhibitors of human PLK1 polo-box domain binding; P53350; Plk1 PBD binding of FITC phosphopeptide, fluorescence polarization; Potency, µM, actives largely listed as inhibitors; hit rate 2.8% among 360,000; further: series mostly up to about 57 µM; nearly all actives have a fitted effect of over 65% in size
Sfp inh: inhibitors of Bacillus subtilis Sfp phosphopantetheinyl transferase | Q9F4F7 | Biochemical Sfp PPTase activity, qHTS | Potency, µM, most hits filed as inhibitors | hit rate 3.5% among 310,000;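 further: the enzyme is Sfp with the accession as filed and its product quenches rhodamine fluorescence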
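Sfp 15 nM + cpd, 15 min RT; start w/ rhodamine-CoA 5 uM, BHQ-2-YbbR 12.5 uM (final); 50 mM Hepes pH 7.6, 10 mM MgCl2, 0.01% NP-40, 0.01% BSA; read 525/598 nm at 0 and 30 min.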
ALDH1A1 block: inhibitors of human aldehyde dehydrogenase 1A1; Purified ALDH1A1, NADH fluorescence, propionaldehyde substrate; AID 1030; hit rate 7.3% among 220,000; Potency, µM (top dose mostly 75.3 µM), hits mostly inhibitors; active means well fitted inhibition curve with a large enough effect, not every such curve was filed as active; inconclusive means small, poorly fitted or top-dose-only effect, or another doubt; inactive means no such curve, though single readings can be large or run the other way
Target sequence (P00352 whole entry, looked up): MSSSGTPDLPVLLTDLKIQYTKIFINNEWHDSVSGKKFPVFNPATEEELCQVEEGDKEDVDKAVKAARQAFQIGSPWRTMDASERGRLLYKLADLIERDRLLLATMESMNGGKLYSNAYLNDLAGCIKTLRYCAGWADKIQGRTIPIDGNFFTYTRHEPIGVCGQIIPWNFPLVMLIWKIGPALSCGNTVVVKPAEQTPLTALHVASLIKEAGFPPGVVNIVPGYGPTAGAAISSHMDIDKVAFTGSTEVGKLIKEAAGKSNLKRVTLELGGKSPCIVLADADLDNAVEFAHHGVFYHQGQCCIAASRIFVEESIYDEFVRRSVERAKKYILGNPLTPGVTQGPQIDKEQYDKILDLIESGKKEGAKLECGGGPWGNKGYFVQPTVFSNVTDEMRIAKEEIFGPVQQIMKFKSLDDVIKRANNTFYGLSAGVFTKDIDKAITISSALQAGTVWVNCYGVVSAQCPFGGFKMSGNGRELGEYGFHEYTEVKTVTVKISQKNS
RORgamma inh: ROR gamma (mouse) transcription inhibition | P51450 | Drosophila S2 Gal4-RORgamma UAS-luciferase reporter, 20 h | Potency, µM (titrated, usually from 53.6 µM), most hits filed as inhibitors | hit rate 5.4% among 310,000; further: nearly all actives have a fitted effect of over 60% in size
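Stable Schneider cell line, Gal4 DNA-binding domain fused to ROR gamma, UAS-luciferase. Cmpd 1 hr RT → CuSO4 700 uM final → 20 hr RT → luciferase reagent 10 min → luminescence.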
Each line names hits and unclear results; the compound was inactive in the other large screens. Unless noted, the call rests on the fitted dose curve; in most records, active means well fitted curve in the direction sought with a large enough effect; inconclusive means small, poorly fitted or top-dose-only effect, or another doubt; inactive means no such curve, though single readings can be large; an effect the other way counts as inactive or inconclusive.

COC(=O)CC1(CC(N)=O)SCCS1	none (no result: VP16 counter, Sfp inh, ALDH1A1 block, RORgamma inh)
CC(=O)N1C(=O)/C(=C2\SC(=S)N(NS(=O)(=O)c3ccc(C)cc3)C2=O)c2ccccc21	PLK1 PBD inh 17µM, Sfp inh 45µM, ALDH1A1 block 13µM
CCn1c(C(=O)OC)cc2c1ccn2-c1ccc(F)cc1	PLK1 PBD inh 3µM, ALDH1A1 block inconclusive, RORgamma inh inconclusive
O=C(O)c1ccccc1-c1ccccc1C(=O)Nc1ccc(-c2nc3cc(Cl)ccc3o2)cc1	VP16 counter inconclusive, PLK1 PBD inh 21µM, RORgamma inh inconclusive (no result: ALDH1A1 block)
Cc1nc(SC(C(=O)c2ccccc2)c2ccccc2)nc2ccccc12 (stereo not given)	ALDH1A1 block inconclusive
N[C@@H](CSCc1ccc(I)cc1)C(=O)O	none (no result: VP16 counter, PLK1 PBD inh, Sfp inh, RORgamma inh)
O=C(CSCc1ccccc1Cl)N/N=C/c1ccco1	PLK1 PBD inh inconclusive, ALDH1A1 block 25µM
N#CC1=C(S)N(c2ccc(F)cc2)C(c2ccco2)NC1=O (stereo not given)	PLK1 PBD inh inconclusive, Sfp inh 22µM, ALDH1A1 block inconclusive, RORgamma inh inconclusive
CCn1cc(C(=O)NCC(=O)OC)c2cc(OC)c(OC)cc2c1=O	none
CCn1cc(C(=O)O)c(=O)c2cc(F)c(N3CCN(C(=S)NC(=O)c4ccc(F)cc4)CC3)cc21	VP16 counter 4µM, RORgamma inh 2.5µM (no result: ALDH1A1 block)
O=C(CNC(=O)c1sc2ccccc2c1Cl)NC1CC1	none (no result: ALDH1A1 block)
COc1ccc(OC)c(NC(=O)C2(C)CCN2C(=O)C2(c3ccc(Cl)cc3)CCC2)c1 (stereo not given)	none (no result: VP16 counter, Sfp inh, ALDH1A1 block, RORgamma inh)
O=[N+]([O-])c1cccc(C=Nc2cccc3ccccc23)c1O	RORgamma inh 1.6µM (no result: ALDH1A1 block)
Cc1ccc(S(=O)(=O)n2nc(-c3ccco3)nc2N)cc1	Sfp inh 89µM, ALDH1A1 block inconclusive
CC(NC(=O)Nc1ccccc1O)(C(F)(F)F)C(F)(F)F	PLK1 PBD inh 27µM, Sfp inh inconclusive
COc1ccc(-c2c(C#N)sc(C(N)=O)c2-c2ccc(OC)cc2)cc1	ALDH1A1 block 2µM, RORgamma inh inconclusive
Cn1c(SCc2nc3ccccc3s2)nnc1-c1cccs1	Sfp inh 56.2µM, ALDH1A1 block inconclusive
CCN(CC)c1ccc(C(NC(C)=O)NC(C)=O)cc1	ALDH1A1 block 14µM
CSc1nsc(SC)c1C(=O)O	none
COc1ccc(C2CC(=O)c3cnc(N4CCN(Cc5ccccc5)CC4)nc3C2)cc1 (stereo not given)	VP16 counter inconclusive, PLK1 PBD inh 21µM, ALDH1A1 block inconclusive, RORgamma inh inconclusive
CCCNC(=O)C1(C)CCN(C(=O)c2c(Cl)cccc2Cl)C1 (stereo not given)	none (no result: VP16 counter, Sfp inh, ALDH1A1 block, RORgamma inh)
COc1cc(SC)ccc1C(=O)Nc1cc(C)c(OCC(=O)N2CCOCC2)c(C)c1	none (no result: ALDH1A1 block)
O=C(COc1cccc(C(F)(F)F)c1)N1CCN(c2ccccc2O)CC1	ALDH1A1 block inconclusive, RORgamma inh inconclusive
CCC(C)(C)C1CCc2c(sc(NC(=O)c3ccccc3C(=O)O)c2C#N)C1 (stereo not given)	PLK1 PBD inh 27µM
CC(NC(=O)c1cccs1)c1ccc(Br)cc1 (stereo not given)	none (no result: VP16 counter, Sfp inh, ALDH1A1 block, RORgamma inh)
Cc1cccc(CNc2ccnc(-c3ccccc3C(F)(F)F)n2)c1	none (no result: PLK1 PBD inh)
Cc1ccc(NC(=S)N(CCC(C)C)C(C)c2ccncc2)c(Cl)c1 (stereo not given)	Sfp inh 56µM (no result: ALDH1A1 block)
Cc1nc(C(Cl)(Cl)Cl)nc2[nH]ccc(=O)c12	PLK1 PBD inh 27µM
COc1ccc(S(=O)(=O)NCc2ccc(C(=O)NCCN(C)Cc3ccccc3)cc2)cc1	none (no result: VP16 counter, Sfp inh, ALDH1A1 block, RORgamma inh)
O=S(=O)(Nc1cccc2cccnc12)c1ccc(S(=O)(=O)N2CCCC2)cc1	VP16 counter 5µM, ALDH1A1 block inconclusive, RORgamma inh 2.5µM
COc1cc(SC)ccc1C(=O)Nc1ccccn1	VP16 counter 10µM, RORgamma inh 8.9µM (no result: ALDH1A1 block)
CCOC(=O)[C@]12CCC=C1N(Cc1ccc(Cl)cc1Cl)C(=O)[C@H](CC(=O)N1CCC(c3ccccc3)CC1)C2	none (no result: VP16 counter, Sfp inh, ALDH1A1 block, RORgamma inh)
O=C(c1ccco1)N1CCC[C@@]2(CCN(c3ccncc3)C2)C1	none (no result: PLK1 PBD inh)
COc1ccc(Nc2nc3ccccc3nc2NS(=O)(=O)c2ccc(NC(C)=O)cc2)cc1	PLK1 PBD inh inconclusive (no result: ALDH1A1 block)
Cc1nnc(SCc2nc3ccccc3[nH]2)s1	none
Cc1cc(C(=O)CCl)c(C)n1CCc1ccc(F)cc1	ALDH1A1 block 0.398µM, RORgamma inh inconclusive
COc1ccc2c(c1)[nH]c1c(N3CCN(Cc4ccc5c(c4)OCO5)CC3)ncnc12	VP16 counter 10µM, RORgamma inh inconclusive
O=C(NC1CCCCC1)C(c1ccncc1)N(Cc1ccc(F)cc1)C(=O)c1ccccn1 (stereo not given)	none (no result: ALDH1A1 block)
CCN=c1scc(-c2ccc3c(c2)NC(=O)CO3)n1N=C1CCCC1	VP16 counter inconclusive, Sfp inh inconclusive, ALDH1A1 block inconclusive, RORgamma inh inconclusive
O=c1c2c(-c3ccccc3)csc2nc2c3ccccc3c(NCCN3CCOCC3)nn12	VP16 counter 3.2µM, Sfp inh 35µM, ALDH1A1 block inconclusive, RORgamma inh 1.6µM
CCCn1c(=O)c(C(=O)c2ccccc2)nc2ccccc21	none
CCOc1ccc(CCNC(=O)c2ccc3c(=O)[nH]c4c(C(=O)NC(C)C)sc(=S)n4c3c2)cc1	PLK1 PBD inh inconclusive (no result: ALDH1A1 block)
Cc1cccc(Cc2c(C)[nH]c(=O)c(C#N)c2C)c1	none
CN1CCN(c2ncnc3c2ncn3[C@H]2CN(Cc3ccc(F)cc3)C[C@@H](CO)O2)CC1	none (no result: VP16 counter, Sfp inh, ALDH1A1 block, RORgamma inh)
O=C(N/N=C/c1ccc[nH]1)c1sc2ccccc2c1Cl	VP16 counter 0.56µM, ALDH1A1 block inconclusive, RORgamma inh 0.32µM
Cc1nn(-c2ccccc2)c(C)c1/C=N/n1c(-c2ccc(C(C)(C)C)cc2)n[nH]c1=S	RORgamma inh 2.2µM
CC(=O)NNc1ncnc2ccccc12	none
CC1(C)O[C@@H]2[C@@H](O1)C(c1ccccc1)(c1ccccc1)OP(=O)(O)OC2(c1ccccc1)c1ccccc1	none (no result: PLK1 PBD inh)
O=C(/C=C/c1ccccc1)Nc1cccc(C(=O)O)c1	VP16 counter 5.62µM, RORgamma inh 3.98µM
COc1ccc(-c2nnc(NC(=O)CS(=O)(=O)c3ccc(F)cc3)o2)cc1	none (no result: VP16 counter, Sfp inh, ALDH1A1 block, RORgamma inh)
O=C1OCCC1Sc1nnc(-c2ccc(O)cc2)o1 (stereo not given)	PLK1 PBD inh 27µM, ALDH1A1 block inconclusive
Cc1ccc(C)c(OCC(O)CN2CCCCC2C)c1 (stereo not given)	RORgamma inh inconclusive
COc1ccc2nc(N3C(=O)CNC3=S)sc2c1	VP16 counter 5.6µM, RORgamma inh 0.5µM (no result: ALDH1A1 block)
CCCCCCCC/C=C\CCCCCCCCCCCC(=O)O	none (no result: PLK1 PBD inh, ALDH1A1 block)
